The compounds below were run against NADPH oxidase 5 (Homo sapiens) (UniProt Q96PH1) (assay: NOX5-dependent H2O2 signal modulators, primary screen, NOX inhibitor project, cell-based, HEK293-NOX5, Amplex Red fluorescence (AID 1161)). Details: HEK293-NOX5, ionomycin, 45 min, higher = more signal.
Chain of NADPH oxidase 5 (Homo sapiens) (Q96PH1 whole entry, looked up): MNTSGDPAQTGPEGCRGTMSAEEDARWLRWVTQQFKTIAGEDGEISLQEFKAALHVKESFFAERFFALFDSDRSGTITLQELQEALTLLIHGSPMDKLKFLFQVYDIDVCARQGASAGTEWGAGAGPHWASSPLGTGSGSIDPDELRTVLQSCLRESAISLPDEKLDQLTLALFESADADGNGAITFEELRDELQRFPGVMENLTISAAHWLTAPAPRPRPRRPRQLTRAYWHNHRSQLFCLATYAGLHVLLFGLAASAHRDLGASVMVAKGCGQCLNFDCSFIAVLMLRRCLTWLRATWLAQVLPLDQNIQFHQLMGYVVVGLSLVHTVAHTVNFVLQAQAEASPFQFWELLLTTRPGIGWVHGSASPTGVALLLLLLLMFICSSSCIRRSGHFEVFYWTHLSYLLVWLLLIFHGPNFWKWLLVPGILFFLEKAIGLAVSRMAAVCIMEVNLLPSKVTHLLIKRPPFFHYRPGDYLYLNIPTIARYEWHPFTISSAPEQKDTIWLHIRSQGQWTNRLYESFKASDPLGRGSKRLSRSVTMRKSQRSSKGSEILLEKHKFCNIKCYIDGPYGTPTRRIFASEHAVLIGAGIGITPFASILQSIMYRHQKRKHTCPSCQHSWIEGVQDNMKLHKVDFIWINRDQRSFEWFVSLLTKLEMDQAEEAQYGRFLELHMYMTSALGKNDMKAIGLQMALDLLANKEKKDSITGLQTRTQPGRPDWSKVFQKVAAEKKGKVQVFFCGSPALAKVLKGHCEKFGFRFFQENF

SMILES | z-score
CCC(CC)C(O)C1C=CC2C(=O)NC(=O)C2N1Nc1ccc(Cl)cc1Cl (stereo not given) | -2.93
C=C(CCCC)/C(=C/C[C@@H](OC(=O)c1ccncc1)c1ccc(OCCO)cc1)c1cc(C(=O)OC)ccc1OC | -1.9
CO[C@H]1O[C@H](CO)[C@@H](OC(=O)Nc2cccc(F)c2)[C@H](OC(=O)Nc2ccccc2)[C@@H]1OC(=O)Nc1ccccc1 | -1.08
C=C(COC)C(=O)CC[C@@H](OC(C)=O)c1ccc(CO)o1 | 0.46
COC(=O)[C@H](Cc1ccccc1)N1CC2=C[C@@H](C3CC3)n3c(=O)n(C)c(=O)n3[C@H]2[C@@H]1[C@@H](O)Cc1ccccc1 | -1.71
C=C[C@H](CO[Si](CC)(CC)CC)N(Cc1ccc(OC(C)=O)c(OC)c1)S(=O)(=O)c1ccc(Br)cc1 | -1.27
C=CCOC(=O)[C@H]1[C@@H]2C(=O)O[C@@H](c3ccccc3)[C@@H](c3ccccc3)N2[C@@H](c2ccc(OCCOC(=O)[C@H]3C[C@H]4C(=O)N[C@@H](CCCCNC(C)=O)C(=O)N4[C@H]3c3ccc(O)cc3)cc2)[C@]12C(=O)Nc1ccc(I)cc12 | 0.935
CC(C)C(O)C1C=CC2C(=O)NC(=O)C2N1Nc1ccc(Cl)cc1Cl (stereo not given) | -3.83
COc1ccc([Si](C)(C)[C@H]2[C@H](CCO)O[C@@]3(C(=O)N(Cc4ccc(N(C=O)c5ccccc5)cc4)c4ccccc43)[C@@H]2C)cc1 | 2.37
CC(C)C(O)C1C=CC2C(=O)N(c3ccccc3)C(=O)C2N1Nc1ccc([N+](=O)[O-])cc1 (stereo not given) | -1.23
CC(C)C[C@@H]1NC(=O)[C@H](C(C)C)NC(=O)[C@@]23C(=O)N[C@@H](Cc4ccccc4)C2[C@H](C)[C@@]2(C)O[C@H]2C3/C=C/CC/C=C/CNC1=O (stereo not given in full) | -0.477
CC1(C)[C@@H]2CC(C(O)C3C=CC4C(=O)N(c5ccccc5)C(=O)C4N3Nc3ccc([N+](=O)[O-])cc3)=C[C@H]1C2 (stereo not given in full) | -2.02
COc1ccccc1CN1C(=O)c2ccccc2[C@@]2(Cc3ccccc3N(CC(C)C)C2=O)[C@@H]1c1ccc(CO)cc1 | 1.12
CC1CC/C=C\[C@H]2OC34C=CCN(C(C)(C)C)C(=O)[C@H]3N(C(C)CO)C(=O)[C@@H]4C2C(=O)O1 (stereo not given in full) | 1.65
O=C(NCCO)C1=C[C@H](Oc2ccccc2I)[C@@H](O)[C@H](N(Cc2ccco2)C(=O)Cc2ccccc2)C1 | 0.351
CN(C)CCCC[C@@H]1NC(=O)[C@H]2C[C@@H](C(=O)NCCCCCCN)[C@@H](c3ccc(O)cc3)N2C1=O | 0.731
COC(=O)C(CC#Cc1ccc2c(c1)[C@]1(C(=O)N2)[C@H](c2ccc(OCCO)cc2)N2[C@H](c3ccccc3)[C@H](c3ccccc3)OC(=O)[C@H]2[C@@H]1C(=O)N1CCc2cc(OC)c(OC)cc2C1)C(=O)OC | 1.96
[N-]=[N+]=Nc1ccccc1[C@H]1OC(c2ccc(OCCCO)cc2)=N[C@@]1(CCS(=O)(=O)c1ccccc1)C(N)=O | -0.909

SMILES | z-score
COC(=O)[C@@]1(Cc2ccc(F)cc2)[C@H]2c3cc(C(=O)N(C)C)n(Cc4ccccc4)c3C[C@H]2CN1C(=O)c1ccccc1 | 1.89
COc1cc(COC(C)=O)ccc1OC(C)=O | -0.154
CN1C(=O)C2C=CC(C(O)C#Cc3ccccc3)N(N3CCCCC3)C2C1=O (stereo not given) | -0.26
NC(=O)NCC#Cc1ccc2c(c1)[C@]1(C(=O)N2)[C@H](C(N)=O)[C@H]2C(=O)O[C@H](c3ccccc3)[C@H](c3ccccc3)N2[C@@H]1c1ccc(O)cc1 | -0.479
CO[C@H]1O[C@H](CO)[C@@H](OC(=O)Nc2ccc(Oc3ccccc3)cc2)[C@H](OC(=O)Nc2ccc3c(c2)OCO3)[C@H]1OC(=O)Nc1ccc2c(c1)OCO2 | -0.714
CC(C)NC(=O)[C@@H]1c2ccccc2C(=O)N(C2Cc3ccccc3C2)[C@H]1c1ccc(CO)cc1 | -0.994
CCCc1cc2c(n1Cc1cc(F)cc(F)c1)C(C)C1CN(C(=O)c3ccccc3)C(C)(C(=O)OC)C21 (stereo not given) | -2.52
[N-]=[N+]=Nc1ccccc1[C@@H]1OC(c2ccc(OCCCO)cc2)=N[C@]1(CCS(=O)(=O)c1ccccc1)C(N)=O | 0.903
O=C1c2ccccc2[C@](Cc2ccccc2I)(C(=O)NCCN2CCOCC2)[C@H](c2ccc(CO)cc2)N1Cc1ccccc1Cl | 0.608
O=C(N1CCCCC1)[C@]1(Cc2ccccc2)N=C(c2ccc(OCCCO)cc2)O[C@@H]1c1ccccc1 | -1.7
CC(=O)NCCCC[C@@H]1NC(=O)[C@H]2C[C@@H](C(=O)NCCCCCCNC(=O)CS)[C@@H](c3ccc(O)cc3)N2C1=O | 0.673
O=C(CS)NCCCCCCNC(=O)[C@@H]1C[C@@H]2C(=O)NCC(=O)N2[C@@H]1c1cccc(OCCO)c1 | 0.711
CC[C@@H]1C=C(C(=O)O)[C@H](c2ccc(Br)cc2)N1S(=O)(=O)c1ccc(C)cc1 | 0.379
CCOC(=O)C[C@H]1[C@H](OC(=O)c2ccccc2-c2ccccc2)[C@@H](NC(=O)CC(C)C)c2cc(OCCCO)ccc2N1C(=O)Cc1ccc(OC)cc1 | -0.33
CCCC[C@@H]1C[C@H]1[C@@H](NC(=O)c1cccs1)c1ccc(-c2ccccc2)cc1 | 0.936
COc1ccc(-c2cc3c(c(-c4ccc(Oc5ccccc5)cc4)n2)[Si](C(C)C)(C(C)C)OC3)cn1 | 0.179
CC(C)C(=C=CC[C@@H](O)c1ccc(OCCO)cc1)C[C@@H](O)COCc1ccccc1 | -2.41
